Compound activity (PubChem)
Hits are enriched below; roughly 4.5% of the tested compounds scored in any of these assays.
ALR H2O2 inh: inhibitors of human ALR sulfhydryl oxidase, primary screen, biochemical, H2O2 detection, HRP-luminol luminescence, single point; purified ALR, DTT oxidation; inhibition, % (no concentration beside the values); 290,000 compounds, 3.8% hits; AID 485317, 2010;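 active means mean replicate inhibition above about 79%, with every replicate also reaching it, limit read from the data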
GRK2 inh: compounds blocking aptamer binding on GRK2 – biochemical, human GRK2, bead flow cytometry, HTS, primary screen | inhibition of aptamer binding, % at 10 µM | AID 488847, 2010 | Beta-adrenergic receptor kinase 1 (Homo sapiens), P25098 | 330,000 compounds, 0.59% hits | FAM-aptamer displacement from GRK2;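 active means inhibition of aptamer binding above 40%, roughly 3 SD of noise, on plates passing a quality check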;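 further: median bead fluorescence of bound FAM aptamer so fluorescent compounds give negative values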
Rce1 inh: yeast Rce1p protease inhibitors, primary screen, biochemical, fluorescence, cell-free homogeneous | CAAX prenyl protease 2 (Saccharomyces cerevisiae (strain ATCC 204508 / S288c)), Q03530 | yeast membranes, quenched prenylated peptide cleavage fluorescence | calls only | 290,000 compounds, 0.27% hits;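 active means fall in fluorescence gain of 50% or more versus controls, with final raw signal at or below 3038400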;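 further: plate controls were neutral control wells for no effect and wells lacking membranes for full effect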
HDAC3 inh: HDAC3 deacetylase inhibitors, primary screen, biochemical, fluorescence, cell-free homogeneous; AID 2718, 2010; recombinant HDAC3, fluorogenic peptide/trypsin coupled; inhibition, % at 8.3 µM; 320,000 compounds, 0.15% hits; Histone deacetylase 3 (Homo sapiens), O15379; in the data active means inhibition above about 26%, passing the limit was not always enough
Target sequence (O15379 whole entry, looked up): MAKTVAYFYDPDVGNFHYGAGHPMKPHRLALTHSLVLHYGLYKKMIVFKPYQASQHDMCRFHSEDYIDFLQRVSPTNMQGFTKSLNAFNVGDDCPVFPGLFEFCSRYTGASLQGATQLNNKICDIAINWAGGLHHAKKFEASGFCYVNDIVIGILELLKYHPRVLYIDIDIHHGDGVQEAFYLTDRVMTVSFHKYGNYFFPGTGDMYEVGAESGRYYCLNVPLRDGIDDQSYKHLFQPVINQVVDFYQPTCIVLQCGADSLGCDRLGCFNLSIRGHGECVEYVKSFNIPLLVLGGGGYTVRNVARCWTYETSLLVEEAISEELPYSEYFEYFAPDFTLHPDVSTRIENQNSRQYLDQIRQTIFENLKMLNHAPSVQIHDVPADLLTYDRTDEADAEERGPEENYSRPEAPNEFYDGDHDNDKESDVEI
Rtt109 HAT inh: inhibitors of C. albicans Rtt109/Vps75 HAT, primary screen, biochemical, ThioGlo CoA-SH fluorescence, plate reader. purified Rtt109/Vps75, 4 h. inhibition, % at 34.9 µM. 330,000 compounds, 0.16% hits;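 active means inhibition of at least 50% in every replicate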
Efflux pump mplx: inhibitors of Candida efflux pumps in yeast, primary screen, S. cerevisiae, Nile Red, multiplex. S. cerevisiae Candida pump triplex. inhibition, % at 10 µM. 330,000 compounds, 0.44% hits. AID 485275, 2010;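 active means plate passing quality check with inhibition over a set limit, or well fluorescence over plate mean plus 4 SD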;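 further: Nile Red retained in pooled yeast measured as flow cytometry median fluorescence; 0% = buffer negative control and 100% = Enniatin B positive control; higher means more Nile Red kept so more efflux inhibition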
The depositor's hits bear a star.

How did Cc1ccc(CNC(=O)CCNC(=O)N2CCn3c2nc2ccccc23)cc1 do in these assays?
ALR H2O2 inh: 93.9*; GRK2 inh: 2.0; Rce1 inh: inactive; HDAC3 inh: 5.0; Rtt109 HAT inh: 14.1; Efflux pump mplx: 0.5

Results for COc1ccc(C2C(C(C)=O)=C(C)N=c3s/c(=C\c4cc(C)n(C)c4C)c(=O)n32)c(OC)c1 (stereo not drawn) ?
ALR H2O2 inh: 4.8; GRK2 inh: 3.0; Rce1 inh: inactive; HDAC3 inh: -0.8; Rtt109 HAT inh: -1.0; Efflux pump mplx: 2.5*

What do the screens show for `CCOC(=O)C1=C(C)NC(=O)NC1c1ccc(OC(=O)c2ccco2)cc1` (stereo not drawn)?
ALR H2O2 inh: -10.9; GRK2 inh: 2.0; Rce1 inh: inactive; HDAC3 inh: 3.2; Rtt109 HAT inh: -3.1; Efflux pump mplx: 0.0

Results for COc1ccc(/C=C(/NC(=O)/C=C/c2ccccc2)C(=O)NCCCCCC(=O)O)cc1 ?
ALR H2O2 inh: 2.8; GRK2 inh: 0.0; Rce1 inh: inactive; HDAC3 inh: 8.1; Rtt109 HAT inh: 0.1; Efflux pump mplx: 0.3

What do the screens show for `CCN(CC(=O)NCc1cccs1)C(=O)c1ccc(-c2ccccc2F)o1`?
GRK2 inh: 0.0; Rtt109 HAT inh: 1.5; Efflux pump mplx: 0.0

What do the screens show for `COc1ccc(/C=N/NC(=O)COc2ccc(Cl)cc2Cl)cc1Cn1nc(C)cc1C`?
ALR H2O2 inh: -3.0; GRK2 inh: 0.0; Rce1 inh: inactive; HDAC3 inh: -11.8; Rtt109 HAT inh: 54.0*; Efflux pump mplx: 0.1

How did Cc1occc1C(=O)NNC1=CC(=O)CC(C)(C)C1 do in these assays?
ALR H2O2 inh: 89.2*; GRK2 inh: 0.0; Rce1 inh: inactive; HDAC3 inh: -1.1; Rtt109 HAT inh: 8.5; Efflux pump mplx: 0.0

Results for O=C(c1ccc2c(c1)N(Cc1ccc(F)cc1)CCS2)N1CCOCC1 ?
ALR H2O2 inh: 99.2*; GRK2 inh: 0.0; Rce1 inh: inactive; HDAC3 inh: -9.4; Rtt109 HAT inh: -6.9; Efflux pump mplx: 0.2

How did CCN(CC)c1ccc(C2C(C(=O)OCCOC(C)C)=C(C)NC3=C2C(=O)CCC3)cc1 (stereo not drawn) do in these assays?
ALR H2O2 inh: 98.8*; GRK2 inh: 3.0; Rce1 inh: inactive; HDAC3 inh: -1.5; Rtt109 HAT inh: -12.0; Efflux pump mplx: -0.1

Results for Cc1ccc(N2CC(C(=O)NCCC3=CCCCC3)CC2=O)cc1 (stereo not drawn) ?
ALR H2O2 inh: -2.8; GRK2 inh: 1.0; Rce1 inh: inactive; HDAC3 inh: -1.0; Rtt109 HAT inh: 1.2; Efflux pump mplx: 0.3

What do the screens show for `Cc1ccc(CN2CCSc3ccc(C(=O)NCc4cccnc4)cc32)cc1`?
ALR H2O2 inh: 45.4; GRK2 inh: 6.0; Rce1 inh: inactive; HDAC3 inh: -32.8; Rtt109 HAT inh: -4.9; Efflux pump mplx: 0.1

Results for O=C(NNc1cc(Br)c(O)c(Br)c1)c1ccccc1 ?
ALR H2O2 inh: 98.7*; GRK2 inh: 6.0; Rce1 inh: inactive; HDAC3 inh: 3.1; Rtt109 HAT inh: 16.7; Efflux pump mplx: 0.0

Results for CCOC(=O)N1CCN(C(=O)CSCc2nc(-c3ccccc3F)oc2C)CC1 ?
ALR H2O2 inh: 99.8*; GRK2 inh: 2.0; Rce1 inh: inactive; HDAC3 inh: 1.9; Rtt109 HAT inh: -70.1; Efflux pump mplx: 0.0

Results for O=S(=O)(CCSc1nc2ccccc2s1)c1nc2ccccc2s1 ?
ALR H2O2 inh: 7.4; GRK2 inh: 4.0; Rce1 inh: inactive; HDAC3 inh: 3.8; Rtt109 HAT inh: -2.7; Efflux pump mplx: 0.0

Results for Nc1ncnc2c1ncn2[C@@H]1O[C@H](CNCc2ccccc2OCC(=O)N2CCCCC2)[C@@H](O)[C@H]1O ?
GRK2 inh: 2.0; HDAC3 inh: -8.4; Rtt109 HAT inh: -4.5; Efflux pump mplx: -0.2

Results for CC1(c2ccccc2)NC(=O)N(CC(=O)Nc2ccc3c(c2)CCC3)C1=O (stereo not drawn) ?
ALR H2O2 inh: 32.7; GRK2 inh: 1.0; HDAC3 inh: 3.3; Rtt109 HAT inh: -4.8; Efflux pump mplx: -0.1
